Screening data as filed in PubChem.
FPR binder = ligands of human FPR, also counter-screen for FPRL1 ligands; FPR-expressing cells, fluorescent ligand binding, flow cytometry; inhibition, % (concentration not given with the values); hit rate 0.74% among 24,000; AID 440;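 note: 0% = buffer wells and 100% = receptor blocker peptide wells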
FPRL1 binder = ligands of human FPRL1, also counter-screen for FPR ligands. FPRL1-expressing cells, fluorescent ligand binding inhibition, flow cytometry. inhibition, % (no concentration beside the values). hit rate 0.3% among 24,000;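 note: 0% = buffer alone and 100% = receptor blocker peptide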
Target sequence (P25090 whole entry, looked up): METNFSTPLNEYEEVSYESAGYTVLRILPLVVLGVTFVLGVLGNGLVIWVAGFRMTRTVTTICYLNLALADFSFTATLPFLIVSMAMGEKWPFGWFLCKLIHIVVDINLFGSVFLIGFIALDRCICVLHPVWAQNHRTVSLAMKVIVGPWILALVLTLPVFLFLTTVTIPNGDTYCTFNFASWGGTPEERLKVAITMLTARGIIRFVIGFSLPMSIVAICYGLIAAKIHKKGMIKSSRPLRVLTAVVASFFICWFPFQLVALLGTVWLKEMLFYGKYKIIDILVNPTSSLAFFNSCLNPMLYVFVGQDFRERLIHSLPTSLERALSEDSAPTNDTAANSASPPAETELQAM
S aureus QS inh = inhibitors of bacterial quorum sensing in S. aureus; AID 527; inhibition, % at 2 µM; hit rate 0.3% among 24,000; S. aureus RN6390 RNAIII-GFP reporter, AIP-induced, flow cytometry 3 h;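 active = share of bacteria positive for the green fluorescent reporter and its mean brightness both inhibited by 50% or more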;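 note: 0% = AIP-stimulated control and 100% = unstimulated bacteria without AIP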
Starred values were filed as active, the others as inactive; ? = inconclusive; . = not tested or not shown. Rows were chosen to be rich in hits. Some 1.2% of all compounds tested hit in one or more screens of this group. Cut-off read from the data, not from the text of the source, unless noted: active = inhibition above about 30%; inconclusive = no clear call, values can overlap the other calls; inactive = below that.

SMILES | FPR binder | FPRL1 binder | S aureus QS inh
O=C(c1noc2c1CCc1ccccc1-2)N1CCc2ccccc2C1 | -4 | -3 | 9
Cc1cccc(NC(=O)C2CCCN(S(=O)(=O)c3cccc4cccnc34)C2)c1 (stereo not given) | 0 | 0 | 3
COC(=O)c1ccc(OCC(=O)Nc2nn(-c3ccccc3)nc2C(N)=O)cc1 | -1 | 1 | 2
CC(=O)c1ccc(N2CCN(C(=O)c3cc4c(-c5ccccc5F)nn(C)c4s3)CC2)cc1 | -10 | -11 | -1
CCN(CC)CCN1C(=O)C(=O)/C(=C(/O)c2c(C)[nH]c(C(=O)OC)c2C)C1c1ccccc1 (stereo not given) | 30* | 16 | .
CCOc1ccccc1Oc1c(C)oc2cc(OC(=O)c3ccco3)ccc2c1=O | 79* | -4 | .
COc1ccc(Nc2nc(-c3sc(N)nc3C)cs2)cc1 | -7 | 3 | 56*
CCOC(=O)Cc1cc(=O)n2[nH]c(C)c(-c3ccccc3)c2n1 | 51* | 26 | .
COc1cccc(C2C(C(=O)c3sc(C)nc3C)=C(O)C(=O)N2CCN2CCOCC2)c1 (stereo not given) | 1 | -2 | .
O=c1cc(N2CCc3ccccc32)[nH]c(=O)n1Cc1ccc(F)cc1 | 43* | -9 | -12
CC(C)Oc1ccc(/C(O)=C2/C(=O)C(=O)N(CCCN3CCOCC3)C2c2ccncc2)cc1 (stereo not given) | -10 | 0 | .
Cc1cc2oc(C(=O)NC3CCS(=O)(=O)C3)c(C)c2cc1C (stereo not given) | 48* | 51* | 0
O=C(Cc1ccc(Br)cc1)N1CCCCCC1 | 2 | 3 | -3
CCn1cc(S(=O)(=O)CC(=O)Nc2ccc(OC)cc2)c2ccccc21 | -1 | -8 | 0
CSCCC1C(C#N)=C(N)Oc2n[nH]c(-c3cccs3)c21 (stereo not given) | 30* | 6 | 9
CS(=O)(=O)N(CC(=O)N1CCc2ccccc2C1)c1ccc2c(c1)OCO2 | 2 | -2 | 0
COc1ccc(-c2cc(C(F)(F)F)nc(N3CCOCC3)n2)cc1OC | -12 | 23 | 3
CC1CCCN(C(=O)C(Cc2ccccc2)n2cccc2)C1 (stereo not given) | 0 | 0 | -2
COc1ccc(NC(=O)C2C(=O)NC3(C)CC2c2ccccc2O3)cc1 (stereo not given) | 12 | 30* | -1
CC(CCc1ccco1)NC(=O)c1cc2c(-c3ccccc3F)nn(C)c2s1 (stereo not given) | 3 | 1 | 61*
Cc1nc2cccc(C(=O)NCc3ccccc3)c2o1 | 13 | -4 | -7
CCCOc1ccc(C2C(C(=O)c3ccco3)=C(O)C(=O)N2CCCn2ccnc2)cc1 (stereo not given) | 55* | -5 | .
Cc1cc(NC(=O)CC(CN(C)S(=O)(=O)c2ccccc2)c2ccccc2)no1 (stereo not given) | 3 | -3 | 0
Cc1[nH]nc2c1C(CCc1ccccc1)C(C#N)=C(N)O2 (stereo not given) | -4 | 8 | -1
N#CC1=C(N)Oc2n[nH]c(-c3cccs3)c2C1c1cccs1 (stereo not given) | 11 | 12 | -2
SMILES | FPR binder | FPRL1 binder | S aureus QS inh
O=C(NCc1cccnc1)C1c2ccccc2C(=O)N1C1CCCC1 (stereo not given) | -7 | 7 | 0
CC(C)Oc1ccc(C2C(C(=O)c3ccco3)=C(O)C(=O)N2Cc2cccnc2)cc1 (stereo not given) | 16 | -2 | .
CCOC(=O)N1CCC(NC(=O)c2cc3c(C)nc4ccccc4c3o2)CC1 | 40* | 28 | -2
CCOC(=O)c1ccc(CNC(=O)c2cc3cccc(OC)c3oc2=O)o1 | 6 | 1 | 0
CCn1cc(C(=O)NC2CCC(C)CC2)c(=O)c2cc(S(=O)(=O)N3CCCCC3)ccc21 (stereo not given) | 32* | 0 | 6
O=C(c1ccccc1Nc1ccc(SC(F)F)cc1)N1CCCCCC1 | -14 | 4 | .
COc1ccccc1Oc1c(C)oc2cc(OC(=O)c3ccco3)ccc2c1=O | 93* | 0 | .
CC1(C)S[C@@H]2[C@H](NC(=O)[C@H](N)c3ccccc3)C(=O)N2[C@H]1C(=O)O | 4 | -1 | 50*
COCCCN1C(=O)C(=O)/C(=C(/O)c2ccccc2)C1c1ccc(N(C)C)cc1 (stereo not given) | 15 | 1 | .
COc1ccc(-c2cc(C(F)(F)F)nc(NC3CCCC3)n2)cc1OC | 7 | 32* | 3
O=C(NC1CC1)c1ccc(CS(=O)(=O)c2c(Cl)cccc2Cl)o1 | -1 | -4 | 2
CC(=O)Oc1c(S(=O)(=O)c2ccc(C)cc2)c(C)nn1C(C)(C)C | -4 | -5 | 78*
CCOc1ccccc1C1C(C(=O)Nc2ccccc2OC)=C(C)Nc2nnnn21 (stereo not given) | 5 | -4 | 0
O=C(NCCN1CCN(c2ccccc2)CC1)c1cccn2c(=O)c3ccccc3nc12 | 2 | 3 | 80*
CCOc1cc(C2C(C(=O)OCC(C)C)=C(C)N=C3SCCC(=O)N32)ccc1OC(C)=O (stereo not given) | 0 | -5 | 24
Cc1oc2cc(OCC(=O)O)ccc2c(=O)c1Oc1ccccc1 | -3 | -9 | -3
COc1ccc(-c2nnc(Nc3nc4c(OC)cccc4s3)o2)c(OC)c1 | 62* | 6 | -2
Cc1cccc(-n2nc3c(c2NC(=O)c2ccco2)CSC3)c1C | 96* | -2 | -2
O=C1C(CCS(=O)c2ccccc2)C(=O)N(c2ccccc2)N1c1ccccc1 (stereo not given) | 34* | -7 | 2
Cc1ccsc1C1C2=C(CCCC2=O)Nc2ncnn21 (stereo not given) | 9 | -2 | 0
COc1ccc(C(=O)Nc2nncs2)cc1S(=O)(=O)N1CC(c2ccccc2)CC1=O (stereo not given) | 2 | 0 | -2
O=C(NCCN1CCN(c2ccccc2F)CC1)c1cccn2c(=O)c3ccccc3nc12 | -8 | 4 | -14
COc1ccc(N(CC(=O)NCc2cccs2)S(=O)(=O)c2c(C)n[nH]c2C)cc1 | 2 | -4 | 0
CCc1ccc(NC(=O)CNS(=O)(=O)c2c(C)noc2C)cc1 | 1 | -1 | -12
Cc1ccc(S(=O)(=O)c2c(C)nn(C(C)(C)C)c2OC(=O)C(C)(C)C)cc1 | 1 | 6 | -13
SMILES | FPR binder | FPRL1 binder | S aureus QS inh
COc1ccc(/C(O)=C2\C(=O)C(=O)N(CCN(C)C)C2c2cccc(OC)c2OC)cc1 (stereo not given) | -17 | -13 | .
Cc1oc2cc3c(C(=O)OCCN(C)C)c(C)oc3cc2c1C(=O)OCCN(C)C | -4 | 2 | 0
CCN(CC)CCN1C(=O)C(=O)/C(=C(/O)c2c(C)[nH]c(C(=O)OC)c2C)C1c1ccc(OC)cc1 (stereo not given) | 0 | 6 | .
COc1ccc(Oc2ccc(/C=C/C(=O)c3cccc(OC)c3)cc2[N+](=O)[O-])cc1 | . | . | -1
COc1ccc(OC)c2[nH]c(=O)c(CCNC(=O)CC(C)C)cc12 | -2 | 4 | -1
COc1cccc(-c2nn(C)c3sc(C(=O)NCc4ccccn4)cc23)c1 | 7 | 1 | 0
CCC(NC(=O)Nc1cc(OC)c(OC)c(OC)c1)(C(F)(F)F)C(F)(F)F | 45* | 55* | 0
O=C1N2c3ccccc3CCc3cccc(c32)C1(O)C(F)(F)F (stereo not given) | -2 | -13 | 6
